KB-V1 cytotox = KB-V1 MDR subline cytotoxicity; KB-V1 MDR cells viability, CellTiter-Glo, 72 h; Potency, µM (highest dose often 46.1 µM), actives largely listed as cytotoxic; 400,000 tested, 3.4% active; also: nearly all actives have a fitted effect of over 60% in size
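KB-V1 MDR subline cells in DMEM (phenol-red free, 10% FBS) exposed to compounds in qHTS concentration series for 72 h at 37 degrees C. Viability read by CellTiter-Glo luminescence; concentration-effect curves fitted after normalization and correction.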
KB-3-1 cytotox = kills parental KB-3-1 adenocarcinoma cells | KB-3-1 viability, CellTiter-Glo ATP luminescence, 72 h | Potency, µM (series often up to 46.1 µM), usual class: cytotoxic | 400,000 tested, 1.4% active; also: nearly all actives have a fitted effect of over 60% in size
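Cytotoxicity in the drug-sensitive parental line KB-3-1 was scored as loss of CellTiter-Glo luminescence following 72 h incubation with compound. Values come from curve fitting of normalized concentration-response data.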
HT1080-NT tox = kills 2HG-producing HT-1080-NT fibrosarcoma cells; HT-1080-NT fibrosarcoma viability, CellTiter-Glo ATP luminescence, 48 h; 360,000 tested, 1.6% active; Potency, µM (titrated, usually from 46.1 µM), for inactives: at the highest dose activity, negative = less viability, most hits filed as cytotoxic;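 also: NT is the 2HG producing partner of a matched IDH1 knockdown line; 0% = DMSO-treated cells and -100% = media-only wells without cells; nearly all actives have a fitted effect of over 55% in size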
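HT-1080-NT; 750 cells/well; 5% FBS RPMI; 48 h compound, 37 degrees C; CellTiter-Glo luminescence; curve fitting and curve-class assignment.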
TDP1 cell noCPT = qHTS for Inhibitors of human tyrosyl-DNA phosphodiesterase 1 (TDP1): qHTS in cells in absence of CPT; DT40 Tdp1-/- hTDP1 cells, no CPT, ATP luminescence, 48 h; Potency, µM (series often up to 46.2 µM), inactives show top-dose activity change, negative = growth inhibition, actives largely listed as inhibitors; 420,000 tested, 15% active; also: nearly all actives have a fitted effect of over 55% in size
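Compound effects on proliferation are scored in DT40 Tdp1-/-;hTDP1 cells in the absence of CPT. ATP levels (CellTiter-Glo luminescence) are recorded after a ≥48 hr, 37 °C incubation.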
DT40 TDP1 CPT = DT40-hTDP1 cell growth loss with CPT; chicken DT40 Tdp1-/-;hTDP1 cells + 20 nM CPT, ATP luminescence, 48 h; Potency, µM (highest dose often 46.2 µM), for inactives: top-dose activity change, negative = growth inhibition, hits mostly inhibitors; 420,000 tested, 12% active; also: nearly all actives have a fitted effect of over 55% in size
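Chicken DT40 Tdp1-/- cells stably complemented with human TDP1 were seeded at 400 cells/well in medium containing 20 nM camptothecin, exposed to pin-transferred compounds, and grown at 37 °C for at least 48 hr. Viability was read as ATP luminescence.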
HT1080 IDH1KD tx = toxicity to HT-1080 IDH1 knockdown cells (counter line). AID 686971. 360,000 tested, 2% active. HT-1080 IDH1 knockdown viability, ATP luminescence, 48 h. Potency, µM (doses to about 46.1 µM), for the others: at the top dose activity, negative = toxicity, most hits filed as cytotoxic;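 also: 0% = DMSO wells and -100% = cell-free medium wells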
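Cytotoxicity counter-line: IDH1KD HT-1080, 48 h, CellTiter-Glo. Curves classed by r2, magnitude and activity.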
An asterisk follows results filed as active; i = inactive; u = inconclusive; x = no result shown; ! = repeats disagree; [ ] = remark or other dose. Only some compounds are listed: those with a hit (about 19% of all), similar ones and a draw of the others. Calls follow the shape of the dose curve; as a rule, active = well fitted curve in the direction sought with a large enough effect; inconclusive = small, poorly fitted or top-dose-only effect, or another doubt; inactive = no such curve, though single readings can be large; an effect the other way counts as inactive or inconclusive. Unless noted, % is scaled to controls: 0 for no effect and ±100 for the full control effect; potency is read from the fitted curve at half-maximal effect.

SMILES | KB-V1 cytotox | KB-3-1 cytotox | HT1080-NT tox | TDP1 cell noCPT | DT40 TDP1 CPT | HT1080 IDH1KD tx
Cc1ccc(Cl)cc1N1CCN(C(=O)c2cc(S(=O)(=O)N3CCCCCC3)cn2C)CC1 | i | i | x | u | u | x
CC(Oc1ccc2c(c1)c1ccnc3c4ccccc4c(=O)n2c13)C(=O)NCCN1CCOCC1 (stereo unspecified) | i | i | -9% | 7.3µM* | 8.2µM* | -7%
COc1ccc(-c2cc(-c3ccccc3O)[nH]n2)cc1OC | i | i | u | 18µM* | u | u
CCCCC(=O)N(C)c1c(CC)nc2c(OCc3ccccc3C)cccn12 | u | i | -25% | 29µM* | 29µM* | -20%
CCOc1ccc(S(=O)(=O)NCc2ccncc2)cc1NC(=O)c1ccccc1 | u | 0.58µM* | 3.7µM* | 1.2µM* | 3.7µM* | 23µM*
N#Cc1ccc(NC(=O)Nc2cccc(C#N)c2)cc1 | i | i | 0% | 6.5µM* | 6.5µM* | -6%
CCCNC(=S)Nc1cccc(C(F)(F)F)c1 | i | i | -6% | -17% | -6% | -4%
O=C(CSCc1c(Cl)cccc1Cl)Nc1ccc2c(c1)OCCO2 | 10µM* | u | 4% | u | -23% | -6%
Cc1ccc2c(c1)c1c3n2CC(=C2C(=O)OC(C)(C)OC2=O)NC3CCC1 (stereo unspecified) | 21µM* | i | u | 21µM* | 21µM* | -26%
CCOCCCNC(=O)/C(C#N)=C/c1ccc([N+](=O)[O-])o1 | i | i | u | 1.8µM* | 1.3µM* | 7.3µM*
Cc1cc(Cl)ccc1NC(=S)NCc1ccccc1Cl | i | i | -7% | 26µM* | u | -22%
COc1ccc(OC)c(C(=O)c2ccc(C(=O)Nc3ccc4ccccc4c3)cc2)c1 | u | i | 4% | 18µM* | 21µM* | 1%
Cc1ccc(-n2nnnc2SCC(=O)Nc2sccc2C#N)cc1 | 18µM* | i | -6% | u | -16% | -10%
COc1ccc(Nc2sc(C(=O)c3ccccc3)c(N)c2C(=O)Nc2cc(C)ccc2C)c(OC)c1 | i | u | x | u | u | x
CC(=O)Nc1cccc(NC(=O)CSc2nc(=O)n(CCCN3CCOCC3)c3c2CCC3)c1 | i | i | -3% | 3% | -13% | -5%
CCOc1ccc(C2CC(=O)c3c([nH]c(C(=O)OCC4CCCCC4)c3C)C2)cc1 (stereo unspecified) | i | i | x | 18µM* | u | x
Cc1ncc(C(O)c2ccc(N(C)C)cc2)n1Cc1ccccc1 (stereo unspecified) | i | i | -13% | 23µM* | u | 3%
O=C(COc1ccc(Br)cc1)N(Cc1nnc(-c2ccccc2Cl)o1)C1CC1 | u | i | -14% | 23µM* | 23µM* | -25%
CCN(CC)c1ccc(NC(=O)CCCCCN2C(=O)c3ccccc3C2=O)cc1 | 4.6µM* | i | -6% | u | -15% | -11%
CC(C)Oc1cccc(C(=O)C2CCCN(C(=O)c3noc4c3CCCC4)C2)c1 (stereo unspecified) | i | i | -25% | 21µM* | 18µM* | -28%
CCOC(=O)c1ccccc1NS(=O)(=O)c1cnn(CC)c1C | u | i | 6% | -7% | -2% | 7%
COc1ccccc1-n1c(SCC(=O)Nc2ccccc2F)nc2[nH]ncc2c1=O | i | i | 3% | -22% | 13µM* | -14%
COc1ccc(/C=C2\N=C(c3c(-c4ccccc4)noc3C)OC2=O)cc1OC | i | i | 13% | -17% | 4% | 22%
C=CCN(C(=O)CSC1=NC(=O)CN1C(C)=O)c1nc(C)c(-c2ccccc2)s1 | i | i | u | 18µM* | u | u
O=C(NCC(F)(F)F)c1[nH]c(C(F)(F)F)nc1-c1ccccc1 | i | i | 13% | -6% | 3% | 7%
SMILES | KB-V1 cytotox | KB-3-1 cytotox | HT1080-NT tox | TDP1 cell noCPT | DT40 TDP1 CPT | HT1080 IDH1KD tx
C[C@@H]1[C@H](c2ccccc2)OCCS(=O)(=O)N1Cc1ccccc1F | u | u | x | 13µM* | u | x
COc1ccc(OCCN2CCC(C(=O)NC(c3ccc(F)cc3)c3ccc4ccccc4n3)CC2)cc1 (stereo unspecified) | i | u | u | 18µM* | 29µM* | u
COc1cc(=O)n2c(c1C(=O)NCc1ccco1)CCN(Cc1c(F)cccc1F)CC2 | x | x | x | -7% | -7% | x
CN(C(=O)c1ccc2c(Cl)c3c(nc2c1)CCC3)c1ccccc1 | i | i | 9% | u | u | 4%
C=CCNc1nc(C(=O)OCC)nc2ccccc12 | i | i | 1% | -20% | -5% | 1%
COc1ccc(CN2CCN(CC3CC3)CC2CCO)c(C)c1C (stereo unspecified) | i | i | -11% | -12% | u | -9%
COc1ccc(Cl)cc1NC(=O)c1cnc(SC)nc1-c1ccccc1 | u | i | x | u | u | x
COc1ccc(CCNC(=O)C(=O)c2cn(CC(=O)N3CCCC3)c3ccccc23)cc1OC | u | i | -4% | 21µM* | -9% | 5%
Cc1cc(O)c(S(=O)(=O)c2ccccc2)c(C)c1NS(=O)(=O)c1ccccc1 | u | i | 0% | u | -25% | -12%
COc1ccc(-c2oc3c(c2C#CCCCCO)C(OCCO)CC3)cc1 (stereo unspecified) | i | i | -14% | u | u | -23%
O=C(Nc1cccc(Cl)c1)Nc1ccc2c(c1)OCO2 | u | u | u | 16µM* | u | u
O=C(CC[C@H]1O[C@@H](n2ccc(=O)[nH]c2=O)[C@H](O)[C@@H]1O)NCCc1c[nH]c2ccccc12 | i | i | 25% | 9% | 0% | 18%
Cc1cccc(-c2ccc3[nH]c4c(c3c2)CCN2C[C@@H]([C@H](C)OC(=O)Nc3ccccc3C)[C@@H](N(C)C(=O)Nc3ccccc3C)C[C@@H]42)c1 | i | u | u | 26µM* | u | u
CCOC(=O)c1ccc(NS(=O)(=O)c2cc3c(cc2C)n(C)c(=O)c(=O)n3C)cc1 | u | i | x | u | u | x
COc1ccc(CCNC(=O)Cn2cc(S(=O)(=O)Cc3ccc(F)cc3)c3ccccc32)cc1OC | i | i | x | 21µM* | u | x
COc1cccc(/C=C2\SC(=S)N(CCCC(=O)N3CCCCC3)C2=O)c1 | u | u | -1% | u | u | -3%
O=C(Nc1ccc(F)cc1F)c1cc2ccc3cccnc3c2[nH]1 | x | x | x | u | 2.9µM* | x

Screening results: PubChem, National Center for Advancing Translational Sciences (NCATS)
